# Source: ChEMBL document CHEMBL1157539, “Thousands of chemical starting points for antimalarial lead identification” (Nature, 2010)
# Assays:
# Type in all cases: functional
# Plasmodium falciparum [1] = assay: GSK_TCMDC: Inhibition of Plasmodium falciparum 3D7 in whole red blood cells, using parasite LDH activity as an index of growth. Test compounds present at 2uM
# Plasmodium falciparum [2] = assay: GSK_TCMDC: Inhibition of Plasmodium falciparum Dd2 in whole red blood cells, using parasite LDH activity as an index of growth. Test compounds present at 2uM
# HepG2 = assay: GSK_TCMDC: Percent inhibition of human HepG2 cell line. Test compounds present at 10uM.
Compound,Inhibition (Plasmodium falciparum [1]),Inhibition (Plasmodium falciparum [2]),Inhibition (HepG2)
Cc1ccc2ncc(Cl)c(CCN3CCC(NCc4ccc5c(n4)NC(=O)CS5)CC3)c2n1.Cl,90%,12%,13%
CC1CCCN(C(=O)c2cc(-c3ccccn3)nc3c(Cl)cccc23)C1 (centres undefined),86%,9%,2%
O=C(Cc1ccccc1)NC(c1ccc(Cl)cc1)c1ccc2cccnc2c1O (centres undefined),93%,64%,50%
Cc1ccccc1NC(=S)NC1CCN(CCCCCNC(=O)/C=C/c2ccc(Cl)c(Cl)c2)CC1,99%,7%,14%
Cc1cccc2nc(-c3cccc(-c4cccc(CN5CCC(CO)CC5)c4)c3)[nH]c12.O=C(O)C(F)(F)F,100%,90%,4%
Cc1cc(F)ccc1[C@H]1C[C@H](N2CCOCC2)CCN1C(=O)N(C)[C@@H](C)c1cc(C(F)(F)F)cc(C(F)(F)F)c1.Cl,100%,99%,4%
CNCCNCc1ccc(-c2cccc(-c3nc4cc(C(F)(F)F)ccc4[nH]3)c2)cc1.O=C(O)C(F)(F)F,98%,77%,27%
COc1ccc(CNC(=O)Nc2cc3cc(-c4ccc(CN5CCCC5)cc4)ccc3n3c(C)nnc23)cc1,100%,100%,100%
CCN1CCN(c2cc(C)c3cc(NC(=O)c4cccc(Cl)c4)ccc3n2)CC1,100%,58%,4%
CC(C)c1cc(Oc2c(I)cc(CCNC(=N)N)cc2I)ccc1O.Cl,98%,54%,19%
O=C(Nc1ccc(Cl)c(Cl)c1)Nc1ccc2c(c1)CCNCC2.O=C(O)C(F)(F)F,86%,37%,13%
CC(C)(C)c1cc(C(=O)N2CCN(c3nccnc3C#N)CC2)n(Cc2ccccc2)n1,100%,93%,0%
CCOc1cc(C(=O)NC2CC(C)(C)NC(C)(C)C2)ccc1-c1nc2cc(Cl)ccc2[nH]1,100%,64%,46%
O=C(NCC1COc2ccccc2O1)c1cnc2c(c1)nc(-c1c[nH]c(-c3ccccc3)n1)n2CCSCc1c(F)cccc1Cl (centres undefined),95%,10%,6%
CCc1nc(N)nc(N)c1CCCOc1ccccc1Cl.Cl,92%,13%,61%
Cc1cc(F)ccc1-c1nc(Nc2ccncc2)c2ccn(C)c2n1,89%,8%,9%
Cc1nc(N)nc(N)c1OCc1cccc2ccccc12.Cl,96%,11%,63%

Compound,Inhibition (Plasmodium falciparum [1]),Inhibition (Plasmodium falciparum [2]),Inhibition (HepG2)
COc1cc2c(cc1N1CCN(C)CC1)N(C(=O)Nc1ccc(-c3ccncc3)c(Cl)c1Cl)CC2,100%,4%,10%
CC(C)Sc1ccc(Cl)cc1CON1C(=N)N=C(N)NC1(C)C.Cl,93%,90%,66%
O=C(COc1ccccc1Cc1ccccc1)Nc1cc(Cl)ccc1-n1cncn1,92%,93%,5%
CN1CCCN(c2ccnc3cc4c(cc23)N(C(=O)c2ccccc2Cl)CC4)CC1.Cl,88%,30%,4%
CCCN1CCC2(CC1)NC(C(=O)NCCC(C)C)Cc1c2[nH]c2cc(Cl)ccc12 (centres undefined),86%,0%,13%
Cc1nc2nc(N)nc(N)c2c(C)c1Cc1cccc(C#N)c1.Cl,97%,1%,64%
COc1ccc(CCN2CCC(NCc3cccc(N(C)C)c3)CC2)cc1,98%,7%,18%
CS(=O)(=O)NCCCNCc1ccc(-c2cccc(-c3nc4cc(C(F)(F)F)ccc4[nH]3)c2)cc1.O=C(O)C(F)(F)F,100%,83%,17%
CC1=C(C(=O)Nc2ccc(Cl)cc2)C(c2ccncc2)n2nc(C(F)(F)F)nc2N1 (centres undefined),87%,49%,25%
Cl.Nc1nc(Nc2ccc(Cl)cc2)nc2ccccc12,100%,21%,6%
CN1CCN(CCCN(Cc2ccc(-c3ccc(CNC4CCCC4)cc3)cc2)C(=O)CCC2CCCC2)CC1.O=C(O)C(F)(F)F,98%,96%,92%
CC(=O)Oc1c(C2CCN(CCCCNC(=O)c3ccc(-c4ccc(C#N)cc4)cc3)CC2)ccc2c1CCCC2,88%,52%,21%
Cc1ccc(Cn2ncc(NC3CCNCC3)c(Cl)c2=O)cc1NC(=O)Nc1ccc(-c2ccccc2)cc1.O=C(O)C(F)(F)F,99%,61%,18%
CCN(CCC1(c2ccc(Cl)c(Cl)c2)CN(C(=O)c2cc(OC)c(OC)c(OC)c2)CCO1)C1CC2c3ccccc3CC21 (centres undefined),80%,65%,26%
COc1cc(-c2nc(-c3ccccc3)c(-c3ccccc3)[nH]2)ccc1OCCN(C)C,100%,100%,0%
Cc1nnsc1C(=O)Nc1cccc(-c2ccc(-c3nc4cc(F)ccc4[nH]3)s2)c1,89%,22%,62%
